PubChem BioAssay (EPA / NIEHS)
Inconclusive results are not listed. Activity calls are given as the source filed them. How the source made its calls: active means hit-call score of the fitted dose curve at least 0.9, where 1 is the maximum; inconclusive means response in the unintended direction; inactive means score below 0.9.

Key:
[1] = target: Cellular tumor antigen p53 (Homo sapiens) (UniProt P04637); assay: TOX21_p53_BLA_p2_ratio: Tox21 HCT-116 p53 Agonism Beta-lactamase Assay, Ratio, Phase 2 (AID 2283592)
Chain of Cellular tumor antigen p53 (Homo sapiens) (P04637 whole entry, looked up): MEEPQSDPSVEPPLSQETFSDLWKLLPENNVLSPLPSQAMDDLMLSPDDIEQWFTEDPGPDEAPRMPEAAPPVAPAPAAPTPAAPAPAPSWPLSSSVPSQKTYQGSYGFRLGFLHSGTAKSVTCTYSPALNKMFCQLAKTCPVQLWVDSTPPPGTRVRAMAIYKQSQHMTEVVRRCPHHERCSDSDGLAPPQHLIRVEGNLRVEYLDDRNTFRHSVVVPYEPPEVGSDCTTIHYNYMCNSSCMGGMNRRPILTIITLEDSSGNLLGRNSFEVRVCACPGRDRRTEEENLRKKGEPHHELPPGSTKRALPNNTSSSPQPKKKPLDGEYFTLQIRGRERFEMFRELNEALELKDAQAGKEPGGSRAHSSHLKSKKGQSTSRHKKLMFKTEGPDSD
Procedure, shortened: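 An inducible beta-lactamase reporter in HCT116 cells signals p53 pathway activation. After 16 h chemical exposure at 37C, cells load CCF4-AM substrate for 2 h at room temperature; activity is the cleaved/uncleaved emission ratio relative to DMSO.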

[2] = target: Cellular tumor antigen p53 (Homo sapiens) (UniProt P04637); assay: TOX21_p53_BLA_p3_ratio: Tox21 HCT-116 p53 Agonism Beta-lactamase Assay, Ratio, Phase 3 (AID 2283596)
Procedure, shortened: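 HCT116 p53-bla cells (4000/well) given compound in DMSO (217-fold dilution) after 5 h, incubated 16 h at 37C. CCF4-AM substrate 2 h at room temperature; 460/530 nm emission ratio, gain fitted against DMSO.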

[3] = TOX21_p53_BLA_p4_viability: Viability Assessment in the Tox21 HCT-116 p53 Agonism Beta-lactamase Assay, Phase 4 (AID 2283597);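 further: hits lower the luminescence signal meaning cytotoxicity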
Procedure, shortened: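 Compound exposure of HCT116 cells lasts 16 h at 37C, 5% CO2, with DMSO stocks diluted 217-fold. Cellular ATP is then quantified by CellTiter-Glo luminescence after 30 min at room temperature.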

[4] = target: Cellular tumor antigen p53 (Homo sapiens) (UniProt P04637); assay: TOX21_p53_BLA_p5_ratio: Tox21 HCT-116 p53 Agonism Beta-lactamase Assay, Ratio, Phase 5 (AID 2283599)
Procedure, shortened: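 Beta-lactamase reporter ratio (blue 460 nm over green 530 nm, 405 nm excitation) after 2 h CCF4-AM loading, in HCT-116 cells exposed 16 h at 37 C to compounds pinned at 217-fold dilution. Increases relative to DMSO baseline scored.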

[5] = TOX21_p53_BLA_p5_viability: Viability Assessment in the Tox21 HCT-116 p53 Agonism Beta-lactamase Assay, Phase 5 (AID 2283600)
Procedure, shortened: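 Counter-readout for cytotoxicity: ATP-dependent luminescence from CellTiter-Glo, read in the beta-lactamase wells after 30 min at RT, following a 16 h compound exposure at 37C.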

[6] = target: Cellular tumor antigen p53 (Homo sapiens) (UniProt P04637); assay: TOX21_p53_BLA_p4_ratio: Tox21 HCT-116 p53 Agonism Beta-lactamase Assay, Ratio, Phase 4 (AID 2283601)
Procedure, shortened: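 Signal is the blue/green (460nm/530nm) ratio of cleaved versus uncleaved CCF4-AM substrate, read after 2 h substrate loading. Cells were HCT116 carrying the p53-responsive beta-lactamase reporter, dosed 16 h at 37C, 5% CO2; CellTiter-Glo measured in parallel.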

[7] = TOX21_p53_BLA_p3_viability: Viability Assessment in the Tox21 HCT-116 p53 Agonism Beta-lactamase Assay, Phase 3 (AID 2283593);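 further: cells exposed to compound for 16 h before reading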
Procedure, shortened: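 Cellular ATP was quantified by CellTiter-Glo luminescence, read after 30 min at room temperature. Beforehand, HCT116 cells (4000/well) received compound 5 h post-seeding, 217-fold diluted from DMSO, then incubated 16 h at 37C.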

[8] = target: PGR (gene 5241) (UniProt P06401); assay: TOX21_PR_BLA_Followup_Antagonist_ratio: Tox21 HEK293 Progesterone Receptor (PR) Antagonism Beta-lactamase Follow-Up Assay, Ratio (AID 2283934)
Chain of PGR (gene 5241) (P06401 whole entry, looked up): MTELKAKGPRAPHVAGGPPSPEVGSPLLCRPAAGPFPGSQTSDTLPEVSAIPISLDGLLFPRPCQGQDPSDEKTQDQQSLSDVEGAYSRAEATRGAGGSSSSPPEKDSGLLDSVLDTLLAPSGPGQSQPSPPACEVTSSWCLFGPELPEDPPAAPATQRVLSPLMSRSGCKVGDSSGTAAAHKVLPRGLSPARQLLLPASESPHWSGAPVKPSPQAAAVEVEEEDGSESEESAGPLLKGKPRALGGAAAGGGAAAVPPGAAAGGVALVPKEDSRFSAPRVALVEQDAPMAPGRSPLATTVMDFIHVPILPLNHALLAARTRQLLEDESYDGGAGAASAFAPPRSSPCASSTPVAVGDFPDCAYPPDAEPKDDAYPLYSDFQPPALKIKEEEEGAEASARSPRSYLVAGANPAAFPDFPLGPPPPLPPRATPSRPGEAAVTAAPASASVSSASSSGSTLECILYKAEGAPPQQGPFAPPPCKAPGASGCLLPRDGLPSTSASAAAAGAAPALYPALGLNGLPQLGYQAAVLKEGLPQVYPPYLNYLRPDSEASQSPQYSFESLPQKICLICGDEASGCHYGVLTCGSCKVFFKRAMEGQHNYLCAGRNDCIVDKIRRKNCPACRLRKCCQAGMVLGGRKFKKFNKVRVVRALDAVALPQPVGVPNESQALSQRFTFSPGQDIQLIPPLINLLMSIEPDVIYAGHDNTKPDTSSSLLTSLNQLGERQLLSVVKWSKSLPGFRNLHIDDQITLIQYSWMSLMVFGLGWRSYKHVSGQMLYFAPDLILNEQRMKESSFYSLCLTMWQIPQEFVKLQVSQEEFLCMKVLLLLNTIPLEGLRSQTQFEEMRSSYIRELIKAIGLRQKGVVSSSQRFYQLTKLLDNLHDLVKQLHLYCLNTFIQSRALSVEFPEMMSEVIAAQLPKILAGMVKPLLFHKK
Procedure, shortened: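 PR-UAS-bla HEK293T cells, 3,000/well in 2% charcoal-stripped FBS, given compound plus 1nM R5020 agonist for 16 hr at 37C. Beta-lactamase FRET substrate 2 hours, ratio cleaved/uncleaved fluorescence; viability by CellTiter-Glo in same wells.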

[9] = TOX21_PR_BLA_Followup_Agonist_viability: Viability Assessment in the Tox21 HEK293 Progesterone Receptor (PR) Agonism Beta-lactamase Follow-Up Assay (AID 2283935);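 further: signal loss means lower viability so actives are cytotoxic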
Procedure, shortened: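 PR-UAS-bla HEK293T cells in 2% charcoal-stripped FBS medium, plated 6 hr before compound addition, exposed 16 hr at 37C. Viability read by CellTiter-Glo ATP luminescence after 30 min at room temperature, in the same wells as the beta-lactamase readout.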

[10] = TOX21_PR_BLA_Followup_Antagonist_viability: Viability Assessment in the Tox21 HEK293 Progesterone Receptor (PR) Antagonism Beta-lactamase Follow-Up Assay (AID 2283936);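 further: hits lower the luminescence signal meaning cytotoxicity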
Procedure, shortened: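 PR-UAS-bla HEK293T cells (3,000/well, 2% charcoal-stripped FBS) given compound plus R5020 agonist, 16 h at 37C. CellTiter-Glo added after bla read, 30 min at room temperature; luminescence loss indicates cytotoxicity.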

[11] = target: PGR (gene 5241) (UniProt P06401); assay: TOX21_PR_LUC_Followup_Antagonist: Tox21 HEK293 Progesterone Receptor (PR) Antagonism Luciferase Follow-Up Assay (AID 2283938);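 further: curve fitted upward as signal gain over DMSO baseline despite antagonist label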
Procedure, shortened: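 A follow-up to the PR bla screen using HEK293-PR-A-luc cells, multiplexed with cell viability to flag cytotoxicity. Reporter luminescence after 16 h compound exposure was analysed relative to DMSO.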

[12] = TOX21_PR_LUC_Followup_Agonist_viability: Viability Assessment in the Tox21 HEK293 Progesterone Receptor (PR) Agonism Luciferase Follow-Up Assay (AID 2283941);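 further: loss of signal means cytotoxicity so actives lower viability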
Procedure, shortened: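 HEK293-PR-A-luc cells, kept in 10% charcoal-stripped FBS medium, were treated with compounds for 16 h at 37C. Viability read as cellular ATP by luciferase-coupled luminescence; loss of signal indicates cytotoxicity.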

Measured: AC50

CC[C@H](OC(C)=O)C(C[C@H](C)NC)(c1ccccc1)c1ccccc1
active: [3] 51.1 µM
inactive: [1] | [2] | [4] | [5] | [6]

CC(CCc1ccccc1)NC(C)C(O)c1ccc(O)cc1 (configuration not stated)
inactive: [1] | [2]

CN1C(=O)CN=C(c2ccccc2)c2cc([N+](=O)[O-])ccc21
inactive: [1] | [2] | [3] | [4] | [5]

Oc1ccc2c3c1O[C@H]1[C@@H](O)C=C[C@H]4[C@@H](C2)NCC[C@@]341
inactive: [1] | [2] | [3] | [4] | [6]

CCCCCCBr
inactive: [1] | [2] | [3] | [4] | [6]

Cc1cnc[nH]1
inactive: [1] | [7] | [5] | [6]

CCSCc1ccccc1OC(=O)NC
inactive: [1] | [7] | [5] | [6]

c1ccc2c(c1)OCC(C1=NCCN1)O2 (configuration not stated)
inactive: [1] | [2] | [3] | [4] | [6]

N#C/C=C/C#N
active: [2] 93.4 µM
inactive: [1]

C[C@]12CC[C@H]3[C@@H](CC=C4C[C@@H](O)CC[C@@]43C)[C@@H]1CC[C@@H]2O
inactive: [1] | [2] | [3] | [4] | [5]

O=[N+]([O-])c1ccc(CCl)cc1
inactive: [1] | [2] | [3] | [4] | [5] | [6]

CCOP(=S)(OCC)Oc1cc(C)nc(N(CC)CC)n1
inactive: [1] | [7] | [3] | [5] | [6]

C[C@]1(O)CC[C@H]2[C@@H]3CCC4=CC(=O)CC[C@]4(C)[C@@]3(F)[C@@H](O)C[C@@]21C
inactive: [1] | [7] | [3] | [5] | [6] | [8] | [9] | [10] | [11] | [12]

[Cl][Sn]([Cl])([Cl])[Cl]
inactive: [1] | [2] | [3] | [4] | [5] | [6]

Cc1nc(N)nc(N)n1
inactive: [1] | [7] | [5] | [6]

Cc1ccc(-c2nc3ccc(C)cn3c2CC(=O)N(C)C)cc1
inactive: [1] | [7] | [4] | [5] | [6]

COc1ccc2c(c1)C13CCCC[C@@H]1C(C2)N(C)CC3 (some centres not stated)
inactive: [1] | [2] | [3] | [4]

C[C@@H]([C@H](O)c1ccccc1)N(C)C
inactive: [1] | [2] | [3] | [4] | [5] | [6]

Cc1ccc2c(c1)[C@]13CCCC[C@@H]1[C@H](C2)N(C)CC3
inactive: [1] | [7] | [6]
